The term AC50 denotes the concentration giving half of the maximal activity seen.

These results are taken from PubChem BioAssay (EPA / NIEHS).

A short description of assay [1]: APR_HepG2_P-H2AX_72hr: Apredica 72-hour HepG2 Assay for H2AX Phosphorylation (AID 2282916).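 Also: phospho-histone H2A.x immunostain intensity per cell marking DNA damage.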 To be noted: imaging, actives raise or lower the signal. Summed up:
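Human hepatoma HepG2 cells are dosed across ten concentrations (0.39 to 200 uM, 0.5% v/v DMSO) and incubated 72 hr. Phospho-histone H2A.x is then detected by antibody staining alongside c-Jun and Hoechst, and quantified by automated fluorescence imaging.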

Assay [2] in a line: APR_HepG2_MitoMembPot_72hr: Apredica 72-hour HepG2 Assay for Mitochondrial Membrane Potential (AID 2282917). Particulars: imaging, actives raise or lower the signal. The essentials:
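HepG2 cells exposed 72 h to compounds at 0.39–200 uM (0.5% v/v DMSO, duplicates); MitoTracker Red CMXRos 250 nM loaded 30 min before 3.7% formaldehyde fixation, imaged by HCS fluorescence. Bidirectional fit versus DMSO.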

Assay [3] can be described thus: APR_HepG2_MitoticArrest_72hr: Apredica 72-hour HepG2 Assay for Mitotic Arrest (AID 2282918). To be noted: high-content imaging, actives raise or lower the signal. Summed up: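 HepG2 cells were exposed for 72 hr to compound at 0.39–200 uM (10 concentrations, duplicate) in 0.5% v/v DMSO, fixed in 3.7% formaldehyde, immunostained for phospho-histone H3 with Hoechst 33342 and imaged by high-content fluorescence; bidirectional fits versus DMSO.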

The nature of assay [4]: APR_HepG2_MicrotubuleCSK_72hr: Apredica 72-hour HepG2 Assay for Microtubule CSK Stabilty (AID 2282919). Particulars: HepG2 microtubule cytoskeleton, high-content imaging, actives raise or lower the signal. Summed up: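 Ten-point dosing (0.39–200 uM, 0.5% DMSO) of HepG2 for 72 hr, with taxol as the cytoskeletal positive control. The cells were formaldehyde-fixed and then stained with alpha-tubulin/Cy5 and Hoechst. Imaging at 20x used a −2 um Z offset for tubulin.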

Assay [5] is described as follows: APR_HepG2_P-H2AX_24hr: Apredica 24-hour HepG2 Assay for H2AX Phosphorylation (AID 2282920). To be noted: high-content imaging, actives raise or lower the signal. Summed up: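 HepG2 human liver cells were exposed for 24 hr to compounds at 0.39–200 uM in duplicate, with 0.5% v/v DMSO final. Fixed cells were immunostained for phospho-histone H2A.x plus Hoechst 33342, imaged by HCS fluorescence, and fitted bidirectionally against DMSO.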

Assay [6] can be described thus: APR_HepG2_StressKinase_72hr: Apredica 72-hour HepG2 Assay for Stress Kinase (AID 2282921). Particulars: HepG2 stress kinase (phospho-c-Jun) imaging, actives raise or lower the signal. Summed up: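 After a 72 h compound treatment spanning 0.39 to 200 uM, formaldehyde-fixed cells are labelled for phosphorylated c-Jun and nuclei, imaged by automated fluorescence microscopy, and activity is fitted in both directions relative to DMSO controls.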

Assay [7] is described as follows: APR_HepG2_p53Act_72hr: Apredica 72-hour HepG2 Assay for p53 Activation (AID 2282923).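 Also: average cellular p53 protein immunofluorescence intensity in HepG2 cells.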 To be noted: high-content imaging, actives raise or lower the signal. Summed up:
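Imaging-based endpoint: after 72 hr compound exposure (up to 200 uM, 0.5% DMSO), fixed and permeabilized monolayers were labelled with anti-p53 antibody and imaged; signal change in either direction was fitted relative to DMSO controls.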

The nature of assay [8]: APR_HepG2_MitoMass_72hr: Apredica 72-hour HepG2 Assay for Mitochondrial Mass (AID 2282924).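 Also: MitoTracker Red CMXRos stain intensity per cell imaged as mitochondrial mass.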 To be noted: high-content imaging, actives raise or lower the signal. Summed up:
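Steps: treat HepG2 72 hr (0.39–200 uM, duplicate wells); load MitoTracker Red CMXRos, 250 nM, 30 min; fix with 3.7% formaldehyde, permeabilise with 0.5% Triton X-100; capture images, nuclei via Hoechst 33342; fit bidirectionally against DMSO.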

Assay [9] can be described thus: ATG_CRE_CIS: Attagene CIS-FACTORIAL HepG2 Assay for human cAMP Responsive Element (CRE) binding protein 3 (AID 2282926). To be noted: HepG2 CRE cis-reporter, Attagene multiplexed mRNA; actives raise or lower the signal. The essentials: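 Capillary electrophoresis of 6-FAM-labelled, HpaI-digested PCR products quantified reporter transcripts. These came from HepG2 transiently transfected with cis-element reporters and exposed to test chemicals for 24 hours, with DMSO defining baseline activity.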

Assay [10] can be described thus: ATG_CMV_CIS: Attagene CIS-FACTORIAL HepG2 Assay for human CMV (Internal Marker) (AID 2282928).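 Also: endpoint acts as a background internal control marker rather than a target.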 Particulars: HepG2 CMV promoter reporter, transcription factor profiling; actives raise or lower the signal. The essentials:
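Bidirectional fits against DMSO are applied to reporter mRNA, read by RT-PCR with capillary electrophoresis, from HepG2 cells exposed 24 h. The endpoint serves as an internal CMV background marker within the cis-factorial reporter panel.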

A short description of assay [11]: ATG_DR4_LXR_CIS: Attagene CIS-FACTORIAL HepG2 Assay for human Liver X Receptor (LXR), DR4 submotif (AID 2282929). Particulars: HepG2 Attagene DR4 cis-reporter, mRNA transcription; actives raise or lower the signal. Summed up: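 After transient transfection with multiplexed cis-promoter reporter units, HepG2 cells received test chemicals for 24 h. Reporter mRNA induction, detected by fluorescence after RT-PCR and capillary electrophoresis, was scored relative to DMSO.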

Assay [12] in a line: ATG_AP_1_CIS: Attagene CIS-FACTORIAL HepG2 Assay for human Activator Protein 1 (AP-1) (AID 2282931). Particulars: HepG2 Attagene cis-factorial AP-1 reporter mRNA; actives raise or lower the signal. Summed up:
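After 24 h incubation with test chemical, RNA from transfected HepG2 cells was reverse-transcribed, amplified, fluorescently labelled and digested before capillary electrophoresis. Reporters were driven by cis-regulatory promoters; activity fitted bidirectionally versus DMSO.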

Assay [13] in a line: ATG_AP_2_CIS: Attagene CIS-FACTORIAL HepG2 Assay for human Activator Protein 2 (AP-2) (AID 2282932). To be noted: HepG2 AP-2 cis-reporter, Attagene transcription factor profiling; actives raise or lower the signal. The essentials:
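Cells (HepG2) transfected with promoter-driven reporter constructs, treated 24 h. Total RNA reverse-transcribed, reporter cDNA PCR-amplified, FAM-labelled by primer extension, digested, resolved by capillary electrophoresis. Activity fitted both directions versus DMSO.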

Assay [14] can be described thus: ATG_BRE_CIS: Attagene CIS-FACTORIAL HepG2 Assay for human Bone Morphogenetic Protein (BMP) Response Element (BRE) (AID 2282933). Particulars: HepG2 BMP response element reporter, Attagene transcription factor profiling; actives raise or lower the signal. Summed up:
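HepG2 cells transiently transfected with CIS reporter units (endogenous TF activity, BMP response element), dosed 24 h. Reporter mRNA quantified by RT-PCR, fluorescent labelling and capillary electrophoresis; bidirectional fit vs DMSO baseline.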

Assay [15] in a line: APR_HepG2_NuclearSize_72hr: Apredica 72-hour HepG2 Assay for Nuclear Size (AID 2282925). Particulars: high-content imaging, actives raise or lower the signal. Summed up: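 Compounds (0.39–200 uM, final DMSO 0.5%) were applied to HepG2 for 72 hr. Cells were then formaldehyde-fixed, permeabilized and labelled with Hoechst 33342. Nuclear diameter was quantified from six images per well.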

Assay [16] has as its target Aryl hydrocarbon receptor (Homo sapiens) (UniProt P35869). In words: ATG_Ahr_CIS: Attagene CIS-FACTORIAL HepG2 Assay for human Aryl Hydrocarbon Receptor (Ahr) (AID 2282930). To be noted: HepG2 AhR cis-factorial reporter transcription; actives raise or lower the signal. The essentials: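 Values derive from bidirectional fitting against DMSO negative control. Underlying signal: cis-element reporter mRNA in transiently transfected HepG2, harvested 24 h post-dose and measured by RT-PCR plus capillary electrophoresis.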

The target of assay [17] is Retinoic acid receptor alpha (Homo sapiens) (UniProt P10276). In words: ATG_DR5_RAR_CIS: Attagene CIS-FACTORIAL HepG2 Assay for human Retinoic Acid Receptor Alpha (RARE), DR5 submotif (AID 2282934).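 As to AC50: reporter responds to endogenous RAR alpha beta and gamma in HepG2 not RARA alone.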 Particulars: HepG2 Attagene cis-factorial RARE DR5 reporter, mRNA; actives raise or lower the signal. The essentials:
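Endpoint fitted in both directions relative to DMSO as negative control. It reflects DR5 cis-element reporter mRNA induction in transiently transfected HepG2 cells, measured 24 h after dosing through RT-PCR and fluorescent capillary electrophoresis.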

The nature of assay [18]: APR_HepG2_StressKinase_24hr: Apredica 24-hour HepG2 Assay for Stress Kinase (AID 2282922). Particulars: HepG2 stress kinase (phospho-c-Jun) imaging, actives raise or lower the signal. The essentials: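 After 24 hr compound treatment (up to 200 uM, final DMSO 0.5% v/v), HepG2 cells are fixed and multiplex-labeled; phospho-c-Jun intensity is captured by high-content fluorescence imaging and analyzed relative to DMSO.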

In assay [19] the target is CCAAT/enhancer-binding protein beta (Homo sapiens) (UniProt P17676). Kind of assay: ATG_C_EBP_CIS: Attagene CIS-FACTORIAL HepG2 Assay for human CCAAT/Enhancer Binding Protein (C/EBP) beta (AID 2282927). Particulars: HepG2 Attagene cis-factorial transcription factor reporter; actives raise or lower the signal. The essentials:
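Following a 24 h incubation with test chemical, transfected HepG2 cells yielded RNA whose reporter transcripts were quantified by RT-PCR and fluorescent capillary electrophoresis, with DMSO serving as baseline for bidirectional fitting.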

The source made the active and inactive calls. The calls were made as follows: active = hit-call score of the fitted dose curve at least 0.9, where 1 is the maximum; inactive = score below 0.9.

Sequence of Retinoic acid receptor alpha (Homo sapiens) (P10276 whole entry, looked up): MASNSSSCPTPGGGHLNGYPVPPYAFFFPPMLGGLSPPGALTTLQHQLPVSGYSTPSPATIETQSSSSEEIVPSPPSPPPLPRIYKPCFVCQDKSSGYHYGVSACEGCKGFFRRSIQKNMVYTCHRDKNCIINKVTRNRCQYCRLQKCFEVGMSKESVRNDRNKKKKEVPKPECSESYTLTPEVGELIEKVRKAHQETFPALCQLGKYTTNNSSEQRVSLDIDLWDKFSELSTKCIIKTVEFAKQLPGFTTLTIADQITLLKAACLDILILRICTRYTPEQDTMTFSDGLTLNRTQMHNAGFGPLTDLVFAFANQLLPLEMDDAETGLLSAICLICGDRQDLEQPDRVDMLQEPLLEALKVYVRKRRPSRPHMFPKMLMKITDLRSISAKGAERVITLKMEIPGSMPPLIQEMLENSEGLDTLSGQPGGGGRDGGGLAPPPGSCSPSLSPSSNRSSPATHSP
Sequence of Aryl hydrocarbon receptor (Homo sapiens) (P35869 whole entry, looked up): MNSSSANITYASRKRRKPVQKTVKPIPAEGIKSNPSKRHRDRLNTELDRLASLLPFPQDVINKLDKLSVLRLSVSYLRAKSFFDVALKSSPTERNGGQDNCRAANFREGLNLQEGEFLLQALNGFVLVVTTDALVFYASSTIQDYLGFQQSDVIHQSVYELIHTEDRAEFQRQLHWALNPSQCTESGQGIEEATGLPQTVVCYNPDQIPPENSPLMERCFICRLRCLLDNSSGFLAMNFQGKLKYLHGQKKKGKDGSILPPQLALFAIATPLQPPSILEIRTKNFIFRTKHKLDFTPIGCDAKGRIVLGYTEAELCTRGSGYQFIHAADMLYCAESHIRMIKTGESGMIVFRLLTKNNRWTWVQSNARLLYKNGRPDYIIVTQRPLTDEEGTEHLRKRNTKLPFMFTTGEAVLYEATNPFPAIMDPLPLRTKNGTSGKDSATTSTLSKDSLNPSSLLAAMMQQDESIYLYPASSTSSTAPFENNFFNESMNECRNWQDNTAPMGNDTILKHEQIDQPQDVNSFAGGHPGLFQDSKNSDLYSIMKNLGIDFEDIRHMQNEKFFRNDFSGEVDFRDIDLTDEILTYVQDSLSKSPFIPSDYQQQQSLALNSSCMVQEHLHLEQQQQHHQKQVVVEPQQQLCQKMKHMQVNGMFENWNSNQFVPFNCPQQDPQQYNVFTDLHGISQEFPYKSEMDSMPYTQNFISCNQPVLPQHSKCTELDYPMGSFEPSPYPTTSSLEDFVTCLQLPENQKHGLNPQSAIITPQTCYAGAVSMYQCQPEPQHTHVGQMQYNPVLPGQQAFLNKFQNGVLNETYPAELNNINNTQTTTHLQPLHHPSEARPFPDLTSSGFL
Sequence of CCAAT/enhancer-binding protein beta (Homo sapiens) (P17676 whole entry, looked up): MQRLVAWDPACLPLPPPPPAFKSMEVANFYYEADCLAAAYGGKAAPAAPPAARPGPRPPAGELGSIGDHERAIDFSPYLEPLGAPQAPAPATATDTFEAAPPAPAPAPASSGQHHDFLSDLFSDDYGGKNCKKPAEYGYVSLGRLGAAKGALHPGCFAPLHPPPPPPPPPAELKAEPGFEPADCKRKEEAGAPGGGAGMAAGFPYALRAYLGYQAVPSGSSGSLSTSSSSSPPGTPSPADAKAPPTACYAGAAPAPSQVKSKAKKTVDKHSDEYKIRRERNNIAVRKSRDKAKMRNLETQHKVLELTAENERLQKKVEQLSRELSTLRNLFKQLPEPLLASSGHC

As to `O=C(O)COc1ccc(Cl)cc1Cl`, the compound was called inactive in assay [1], in assay [2], in assay [3], in assay [4], in assay [5] and in assay [6]. Also, the call in [7], in assay [8], in assay [9], in assay [10], in [11] and in assay [12] was inactive. Further, the compound was called inactive in assay [13] and in assay [14].

Consider `CC(C)OC(=O)Nc1cccc(Cl)c1`, for which the outcome in [1], in assay [2], in assay [3], in [5], in [6] and in assay [7] was inactive. In addition, the compound was called inactive in [8], in [15], in assay [11], in assay [16], in assay [12] and in [13]. Besides, the outcome in assay [14] and in assay [17] was inactive. The AC50 in [9] was 15.3 µM (active); in [10], 34.1 µM (active).

In the case of `CCCN(CCC)c1c([N+](=O)[O-])cc(C(F)(F)F)cc1[N+](=O)[O-]`, the compound was classed as inactive in assay [1], in assay [2], in assay [3], in assay [5], in assay [6] and in assay [8]. The call in assay [9], in assay [16], in [12], in assay [13] and in assay [14] was inactive. In addition, the results for the AC50 in assay [10] and in assay [11] were 82.3 µM (active) and 24.1 µM (active), respectively.

On to `COc1nn(CSP(=S)(OC)OC)c(=O)s1`, for which the compound was classed as inactive in assay [1], in assay [2], in assay [3], in assay [5], in assay [6] and in [7]. In addition, the result in [8], in assay [9], in [10], in assay [11], in assay [16] and in [12] was inactive. Besides, the compound was called inactive in [13], in assay [14] and in assay [17].

As to `N#Cc1c(Cl)c(Cl)c(Cl)c(C#N)c1Cl`, the compound was classed as inactive in assay [1], in assay [2], in assay [3], in assay [6], in [18] and in assay [7]. In addition, the outcome in assay [8], in assay [9], in [19], in assay [10], in assay [11] and in assay [16] was inactive. The compound was classed as inactive in assay [12], in assay [13] and in [14]. Moreover, the AC50 in [5] is 0.322 µM (active); in assay [17], 0.167 µM (active).

Regarding `CNC(=O)Oc1cccc(N=CN(C)C)c1`, the AC50 in [1] was 107 µM (active); in [5], 106 µM (active); in assay [9] it was 50 µM (active); in assay [10] it was 50 µM (active); in assay [16] it was 93.9 µM (active); in assay [12], 77.5 µM (active). Also, the half-maximal activity concentration (AC50) in assay [14] is 58.3 µM (active). Moreover, the compound was called inactive in assay [2], in assay [3], in assay [6], in assay [7], in [8] and in assay [11]. Moreover, the compound was called inactive in [13] and in assay [17].

For the compound `CNC(=O)CSP(=S)(OC)OC`, the call in assay [1], in assay [2], in assay [3], in assay [5], in assay [6] and in assay [8] was inactive. Besides, the compound was classed as inactive in [15], in assay [9], in assay [10], in assay [11], in [16] and in assay [12]. Further, the call in assay [13] and in assay [14] was inactive.

Turning to `CNC(=O)/C=C(\C)OP(=O)(OC)OC`, the compound was called inactive in assay [1], in assay [2], in [3], in assay [5], in assay [6] and in assay [18]. Also, the compound was called inactive in assay [8], in [9], in assay [10], in assay [11], in [16] and in assay [12]. The outcome in assay [13] and in [14] was inactive.
